Screening results as filed in PubChem BioAssay.
Rows were chosen to be rich in hits. Some 10% of all compounds tested hit in one or more screens of this group.
HPGD inh – HPGD (human) dehydrogenase inhibition | P15428 | purified HPGD, NADH fluorescence kinetic, PGE2 substrate | Potency, µM, for inactives: at the highest dose activity change, negative = inhibition, usual class: inhibitors | 150,000 compounds, 4.3% hits; note: potency is the fitted concentration of half-maximal effect
Target sequence (P15428 whole entry, looked up): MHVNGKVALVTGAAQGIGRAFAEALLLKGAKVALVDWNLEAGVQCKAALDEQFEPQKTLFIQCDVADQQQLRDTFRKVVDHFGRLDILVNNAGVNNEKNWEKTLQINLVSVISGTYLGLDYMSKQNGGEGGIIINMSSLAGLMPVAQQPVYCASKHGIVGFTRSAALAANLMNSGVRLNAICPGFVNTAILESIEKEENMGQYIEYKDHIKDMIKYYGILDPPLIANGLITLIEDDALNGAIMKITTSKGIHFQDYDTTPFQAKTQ
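20 nM HPGD preincubated 15 min at room temperature with compound in 50 mM Tris-HCl pH 8, 0.01% Tween 20. Started with 1 mM NAD+ and 30 uM prostaglandin E2; NADH fluorescence (360/450 nm) read 5 times over 30-s intervals, last minus first.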
KinaseGlo FLuc – blocks Kinase-Glo luciferase, a counter-screen artifact | Q27757 | Kinase-Glo luciferase, ATP luminescence, 8 min | Potency, µM (titrated, usually from 38.3 µM), for the others: top-dose activity change, negative = inhibition, usual class: inhibitors | 200,000 compounds, 0.28% hits | AID 1379; active = well fitted inhibition curve with a large enough effect; inconclusive = small, poorly fitted or top-dose-only effect; note: potency is the fitted concentration of half-maximal effect; nearly all actives have a fitted effect of over 60% in size
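Substrate mix (final 50 mM imidazole pH 7.2, 50 mM KCl, 7 mM MgCl2, 10 uM ATP, 0.01% Tween 20, 0.05% BSA) plus pin-tool compound, then Kinase-Glo detection mix; 8 min ambient, luminescence read.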
PNC inhibitor – perinucleolar compartment assembly inhibition. activity change (PNC), negative = inhibition, % at 10 µM. 140,000 compounds, 3.1% hits. AID 2417. PC3M PTB-GFP, PNC prevalence imaging, 16 h; hits give low values;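 active = readout at or below -70, meaning at least 70% loss of cells showing the perinucleolar compartment, a nuclear body marking cancer cells; inconclusive = readout between -30 and a set limit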;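 note: plate controls were DMSO wells for no effect and camptothecin positive control wells for full effect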
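Read-out is percentage of cells bearing a perinucleolar compartment, from automated 20x imaging of fixed, Hoechst-stained PC3M PTB-GFP cells. Cells were seeded 4 h, then exposed 16 h to compound (23 nl of library stock) in duplicate plates.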
Lamin A splicing – LMNA splicing modulation. HeLa LMNA splicing GFP/RFP minigene ratio, 48 h. Potency, µM (top dose mostly 46.1 µM), for the others: at the top dose ratio change, negative = inhibition, actives largely listed as inhibitors. 200,000 compounds, 0.01% hits. AID 1487; active = well fitted inhibition curve with a large enough effect in the signal ratio, with a control signal flat, not every such curve was filed as active; inconclusive = small, poorly fitted or top-dose-only effect, or effect the other way, or a change in a side signal; the % refers to the signal ratio; note: potency is the fitted concentration of half-maximal effect
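S3 HeLa cells stably expressing lamin A-EGFP splicing minigene plus DsRed2, 600 cells/well, 48 h compound exposure at 37C. Laser-scanning cytometry; analysed as GFP (500-530 nm)/RFP (575-640 nm) total intensity ratio; 0.5% DMSO vehicle.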
ALDH1A1 inh – ALDH1A1 (human) enzyme inhibition; P00352; Purified ALDH1A1, NADH fluorescence, propionaldehyde substrate; Potency, µM (doses to about 75.3 µM), without a hit: top-dose activity, negative = inhibition, most hits filed as inhibitors; 220,000 compounds, 7.3% hits; AID 1030;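 note: potency is the fitted concentration of half-maximal effect; plate controls were no enzyme wells and a reference inhibitor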
Target sequence (P00352 whole entry, looked up): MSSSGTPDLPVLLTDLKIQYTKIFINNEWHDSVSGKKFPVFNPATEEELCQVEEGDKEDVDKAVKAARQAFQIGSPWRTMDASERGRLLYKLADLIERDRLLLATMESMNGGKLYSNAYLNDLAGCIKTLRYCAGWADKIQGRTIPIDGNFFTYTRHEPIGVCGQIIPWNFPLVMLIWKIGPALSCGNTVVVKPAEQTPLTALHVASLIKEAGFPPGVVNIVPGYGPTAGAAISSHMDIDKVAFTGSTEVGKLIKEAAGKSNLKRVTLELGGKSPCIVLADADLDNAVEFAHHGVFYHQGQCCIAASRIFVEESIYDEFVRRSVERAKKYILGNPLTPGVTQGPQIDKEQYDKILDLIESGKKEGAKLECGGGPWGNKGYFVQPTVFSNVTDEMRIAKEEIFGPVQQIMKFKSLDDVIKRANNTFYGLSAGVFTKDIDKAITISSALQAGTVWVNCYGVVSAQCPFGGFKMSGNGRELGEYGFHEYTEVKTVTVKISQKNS
* marks the source's active call; other numbers are inactive results; ? = inconclusive; . = no result given; ! = not confirmed by another sample; [ ] = another dose, or the depositor's remark. Unless noted, calls come from the whole dose curve; as a rule, active = well fitted inhibition curve with a large enough effect (not every such curve was filed as active); inconclusive = small, poorly fitted or top-dose-only effect, or another doubt; inactive = no such curve, though single readings can be large or run the other way. Unless noted, % is set by controls: 0 for no effect and ±100 for the full control effect.

SMILES	HPGD inh	KinaseGlo FLuc	PNC inhibitor	Lamin A splicing	ALDH1A1 inh
CCc1nnc(NC(=O)CCN(c2cc(C)cc(C)c2)S(=O)(=O)c2ccc(Cl)cc2)s1	.	.	-94*	?	5%
CC(=O)Nc1sc2c(c1C(c1cccc(Cl)c1)N1CCN(CCO)CC1)CCCC2 (stereo not drawn)	.	-3%	.	.	-5%
Cc1c(NC(=S)N/C(=N/S(=O)(=O)c2ccc(Cl)cc2)c2ccccc2)c(=O)n(-c2ccccc2)n1C	.	.	.	.	8.9µM*
CCOC(=O)C1=C(c2ccccc2)NC(=S)NC1c1ccc(C)c([N+](=O)[O-])c1 (stereo not drawn)	-18%	-4%	3	-26%	0.25µM*
Cc1cc(-c2csc(N)n2)c(C)n1CCc1ccccc1	-4%	-4%	-108*	2%	?
Cc1cccc(NC(=O)/C(C#N)=C\c2cn(CC(=O)O)c3ccccc23)c1	.	5%	.	.	20µM*
C=C1c2cccc(C(F)(F)F)c2O[C@H](C(=O)OCC)[C@@H]1CCCCCC	0%	-1%[39.9 µM]	.	.	4%
Cc1cc2ncc(-c3ccc(Cl)cc3)c(N)n2n1	?	-3%	-108*	-14%	5%
C/C=C/c1ccc(OCCCN2C(=O)NC(C)(C)C2=O)c(OC)c1	-13%	0%	-125*	8%	14µM*
O=C1/C(=C/c2ccccc2[N+](=O)[O-])COc2ccccc21	.	-1%	.	?	?
COc1ccc(CNC(=O)C2COc3ccccc3O2)cc1 (stereo not drawn)	14µM*	4%	-100*	-10%	-3%
CC(C)=NNc1nc(-c2ccc(N3C(=O)CCC3=O)cc2)cs1	.	.	.	.	11µM*
Cc1ccccc1NC(=O)Nc1ccccc1C(N)=O	.	2%	.	.	5%
COc1cc(C(=S)N2CCCC2)ccc1O	28µM*	-1%	12	0%	14µM*
O=C(CSCc1ccc(Cl)cc1)NN=C1CCCCCC1	-14%	0%	-93*	-3%	14µM*
Cc1cc(C)nc(N2CCC(C(=O)NCc3ccccc3F)CC2)n1	.	0%	.	-1%[46 µM]	10%
CCN(CC)S(=O)(=O)c1cc(NC(=O)CCNC(=O)c2ccccc2Cl)ccc1C	-4%	-1%	20	-10%	3%
O=C(/C=C/c1ccco1)N1CCN(S(=O)(=O)c2ccc(F)c(F)c2F)CC1	.	-1%	.	.	?
CC1CCN(c2nc3ccc(C(=O)N4CCN(Cc5ccccc5)CC4)cc3s2)CC1	14µM*	0%	?	?	20µM*
CCCc1[nH]nc2c1C(c1ccncc1)C(C#N)=C(N)O2 (stereo not drawn)	-23%	-2%	-14	12%	14µM*
CCOC(=O)c1ccc(NC(=O)CN2CCN(CCN=CC3=C(O)CC(C)(C)CC3=O)CC2)cc1	-15%	7%	36	-1%	?
CN(C)S(=O)(=O)c1ccc(Nc2nc(C3CC3)nc3c2nnn3Cc2ccccc2Cl)cc1	?	5%	-13	?	?
Cc1ccc2cc(CN(Cc3cccs3)Cc3nnnn3CC3CCCO3)c(=O)[nH]c2c1 (stereo not drawn)	-13%	-2%	23	-5%	7.9µM*
N/C(=N\OC(=O)c1ccc2ccccc2c1)c1ccccn1	.	11µM*	.	-7%[46 µM]	2%
CCC(CC)C(=O)OCC(=O)NC12CC3CC(CC(C3)C1)C2	-18%	17%	42	6%	?
SMILES	HPGD inh	KinaseGlo FLuc	PNC inhibitor	Lamin A splicing	ALDH1A1 inh
O=C(CNc1ccccc1)Nc1ccc(F)cc1	-16%	-4%	27	?	14µM*
Cc1ccc(NC(=O)C2CCCN(c3ncnc4c3nc3n4CCCCC3)C2)cc1F (stereo not drawn)	.	.	.	10%[46 µM]	.
O=C(Nc1ccc(Oc2ccccc2)cc1)C1CCN(c2c3c(nc4ncnn24)CCC3)CC1	-15%	1%	67	?	?
COC(=O)CCCCCN1C(=O)/C(=C\c2ccncc2)SC1=S	.	.	.	.	25µM*
OC[C@H]1O[C@H](n2cnc3c(NC4CCCC4)nc(Cl)nc32)[C@@H](O)[C@@H]1O	-20%	-2%	.	.	-2%
COCCn1c(=O)c(-c2ccc(OC)cc2)nc2cnc(Nc3cccc(OC)c3)nc21	-7%	-5%	.	.	0%
O=C(CCS(=O)(=O)Cc1ccccc1)N1CCN(c2ccccc2)CC1	-2%	2%	8	5%	?
COc1ccc(S(=O)(=O)N[C@@H](Cc2ccccc2)C(=O)N2CC[C@@]3(O)CCCC[C@H]3C2)cc1	0%	2%	-88*	9%	-15%
CN(C)c1cccc(NC(=O)Cc2ccc(F)cc2)c1	-9%	-1%	-21	?	14µM*
Cc1cccc2cc3c(N)c(C#N)sc3nc12	-7%	10%	?	-1%	-9%
COc1ccc([N+](=O)[O-])cc1COc1cc(C)cc2oc(=O)cc(-c3ccccc3)c12	-23%	0%	?	?	2µM*
O=Cc1cnc(N2CCN(c3ccccc3)CC2)s1	.	0%	.	.	4µM*
COc1ccc(NC(=O)CN2CCN(CC(=O)Nc3ccc(OC)c(OC)c3)CC2)cc1	-11%	3%	?	-13%	?
O=c1[nH]c2cc3c(cc2cc1CN(Cc1nnnn1CC1CCCO1)C1CCCCC1)OCO3 (stereo not drawn)	-20%	-2%	-8	-3%	?
COc1ccccc1Nc1n[nH]c(=S)s1	.	-2%	.	5%[46 µM]	3.5µM*
CCCc1nnc(SCc2ccc(OCC)cc2)n1N	28µM*	0%	-18	-8%	-1%
O=C(Cn1ncc(Cl)c(Cl)c1=O)N1CCOCC1	.	0%	.	?	-3%
CCCCOc1cccc(C(=O)N(Cc2ccc(Br)o2)C2CCS(=O)(=O)C2)c1 (stereo not drawn)	.	.	.	17%[46 µM]	.
COCCNC(=O)/C(C#N)=C/C(C)=C/c1ccccc1	-21%	2%	-10	?	7%
Cc1c(NC(=S)N/N=C/C=C/c2ccccc2)c(=O)n(-c2ccccc2)n1C	.	.	.	?	-4%
COCCCNC(=O)C1CCN(C(=O)c2cc3sccc3n2Cc2ccc(F)cc2)CC1	-1%	-4%	-13	-4%	10µM*
O=C(NC1CCS(=O)(=O)C1)c1ccc(S(=O)(=O)N2CCCCC2)cc1 (stereo not drawn)	.	1%	.	.	25µM*
Oc1ccc(C2C(c3ccccc3)=NN=C(c3ccc(Cl)cc3)N2O)c(O)c1 (stereo not drawn)	-4%	0%	-20	-6%	11µM*
O=C(Cn1nc(-c2ccccc2)nc(Cc2ccccc2)c1=O)Nc1ccc(Cl)cc1	.	.	.	0%[46 µM]	.
CC1=NN(c2ccccc2)C(=O)C1/C=C1\NC(=S)NC1=O (stereo not drawn)	.	4%	.	.	13µM*
O=C(Nc1ccc(-c2cn3ccsc3n2)cc1)C1CCCC1	14µM*	11µM*	-3	5%	-10%
COc1ccccc1-c1c(C)nn2c(N3CCN(c4cccc(Cl)c4)CC3)cc(C)nc12	.	.	.	-1%[46 µM]	.
COc1ccc(OCC(=O)Nc2nccs2)cc1	.	10µM*	.	.	1%
CC[C@H](/C=C/[C@@H](C)[C@H]1CC[C@H]2C3CC=C4C[C@@H](O)CC[C@]4(C)C3CC[C@]12C)C(C)C (stereo partly drawn)	-3%	2%	.	.	11%
O=C(Nc1ccncc1)c1ccc2c(c1)C(=O)N(CC1CCCO1)C2=O (stereo not drawn)	-17%	3%	-4	16%	5.6µM*
